PubChem BioAssay AID504432 (National Center for Advancing Translational Sciences (NCATS), 2011)
Several values for one entry are separate records, joined by “and”; a condition that tells them apart may be missing. Equal entries are not always repeated. Inconclusive results are not listed. Activity calls are given as the source filed them. The call rests on the fitted dose curve; in most records, active means well fitted inhibition curve with a large enough effect; inconclusive means small, poorly fitted or top-dose-only effect, or another doubt; inactive means flat fitted curve, though single readings scatter.

Experiment: Confirmation Concentration-Response Assay for lipid storage modulators: for probe SAR round 2
Conditions: Drosophila S3 cells, BODIPY lipid droplet fluorescence, 18-24 h; series mostly up to 46.1 µM
Text: NIH Molecular Libraries Probe Production Centers Network [MLPCN] NIH Chemical Genomics Center [NCGC] MLPCN Grant: 1 R03 MH085686-01 Assay Submitter (PI): Beller, Mathias; Max-Planck-Institut fur Biophysikalische Chemie NCGC Assay Overview: Storing lipids as a reservoir for energy or the anabolism of elementary metabolites is a common feature of probably all cells and is conserved from bacteria to humans. The universal cellular lipid storage organelle is the so-called lipid storage droplet (LD). Although ubiquitous, LDs share a simple structure composed of a hydrophobic core that harbors the storage lipids, which is shielded by a droplet-specific phospholipid monolayer to which proteins are attached. The current model of LD biogenesis involves an incorporation of the lipid core into the membrane leaflets of the endoplasmic reticulum (ER) followed by a subsequent budding-like maturation of a LD, which ultimately pinches off. Once released, LD volume can increase by localized lipogenesis or fusion of existing droplets. Storage lipids are re-mobilized enzymatically by lipase activity. Lipase regulation in the adipocyte is heavily studied and involves multiple components including catecholamine signaling, the LD-associated proteins Perilipin and comparative gene identification-58 (CGI-58) and at least two lipases named hormone sensitive lipase (HSL) and adipocyte triglyceride lipase (ATGL). LD regulation outside of the adipocyte is poorly understood and only few components are known. However, there is an urgent need to learn more about ectopic fat depots as mislocalized storage of lipids, for example in the liver or muscle, is an eminent health problem associated with insulin resistance or the metabolic syndrome. We developed a laser-scanning cytometer assay to enable 1,536-well screening and combined the results of the small molecules screen with an RNAi database based on lipid storage.
We dispensed 4 uL of cells at 1.25 x 10^6 cells/mL into LoBase Aurora COC 1,536-well plates (black walled, clear bottom) with a bottle-valve solenoid-based dispenser (Aurora) to obtain 5,000 cells/well. Triacsin C (Sigma-Aldrich T-4540), an inhibitor of long-chain fatty acyl CoA synthetase that blocks synthesis of triglycerides, was used as a positive control for lipid under-storage. A total of 23 nL of compound solution of different concentrations were transferred to the assay plates using a Kalypsys pin tool equipped with a 1,536-pin array containing 10-nL slotted pins (FP1S10, 0.457-mm diameter, 50.8 mm long; V&P Scientific). One microliter of oleic acid (400 uM) was added, and the plate was lidded with stainless steel rubber gasket lined lids containing pinholes. After 18-24 h incubation at 24 degree Celsius and 95% humidity, 4 uL of the dyes BODIPY 493/503 (Molecular Probes) and the Cell Tracker Red CMTPX dye (Molecular Probes) were added to the wells to stain lipid droplets and enumerate cell number, respectively. Fluorescence was detected by excitation of the fluorophores with a 488-nm laser on an Acumen Explorer (TTP Lab Tech). The total intensity in channel 1 (500-530 nm) reflected lipid droplet accumulation. Cells were detected using channel 3 (575- 640 nm) with 5-um width and 100-um depth filters. The ratio of the total intensity in PMT channel 1 over total intensity of channel 3 was also calculated. Percent activity was computed relative to an internal control (100% inhibited lipid droplet deposition due to the presence of 20 uM Triacsin C), which was added to 32 wells/plate.

Structure (SMILES)	Potency
CC(C)(NC(=O)Nc1ccccc1Cl)C(=O)N1CCC(C(=O)O)CC1	inactive
CCOC(=O)C1CCN(C(=O)C(C)(C)NC(=O)Nc2ccc3sccc3c2)CC1	12.5 µM (active)
CCOC(=O)C1CCN(C(=O)C(C)(C)NC(=O)Nc2ccc(N(C)C)cc2)CC1	5.6 µM (active)
CC(C)(C)OC(=O)NCCOCCOCCOCCn1ncc2c1CCCC2NC(=O)c1ccccn1 (stereo unspecified)	0.158 µM (active)
O=C(NC1CCCc2c1cnn2-c1ccc(F)cc1F)c1cccs1 (stereo unspecified)	0.0063 µM (active)
CCOC(=O)C1CCN(C(=O)C(C)(C)NC(=O)Nc2ccc(-c3ccccc3)cc2)CC1	1.41 µM (active)
CCOC(=O)C1CCN(C(=O)C(C)(C)NC(=O)Nc2cccc(-c3csc(C)n3)c2)CC1	25 µM (active)
CCOc1ccc(CCNC(=O)c2cc3sccc3n2Cc2cccc(C)c2)cc1OCC	0.0022 µM (active)
CC(C)(C)OC(=O)NCCOCCOCCOc1ccc(-n2ncc3c2CCCC3NC(=O)c2ccccn2)cc1 (stereo unspecified)	0.0018 µM (active)
CCOC(=O)C1CCN(C(=O)C(C)(C)NC(=O)Nc2ccc(Cl)cc2Cl)CC1	0.445 µM (active)
COc1ccc(-n2ncc3c2CCCC3NC(=O)c2ccccn2)cc1 (stereo unspecified)	0.0016 µM (active)
CCNC(=O)C1CCN(C(=O)C(C)(C)NC(=O)Nc2ccccc2Cl)CC1	14.1 µM (active)
CCOC(=O)C1CCN(C(=O)C(C)(C)NC(=O)Nc2ccccc2Cl)CC1	0.705 µM (active)
CCOC(=O)C1CCN(C(=O)C(C)(C)NC(=O)Nc2ccc(CN3CCOCC3)cc2)CC1	inactive
CCN(CC)C(=O)C1CCN(C(=O)C(C)(C)NC(=O)Nc2ccccc2Cl)CC1	15.8 µM (active)
COc1cccc(-n2ncc3c2CCCC3NC(=O)c2ccccn2)c1 (stereo unspecified)	0.0025 µM (active)

Structure (SMILES)	Potency
O=C(NC1CCCc2c1cnn2-c1ccc(F)cc1F)c1ccccn1 (stereo unspecified)	315 nM (active) and 6.3 nM (active)
CCOC(=O)C1CCN(C(=O)C(C)(C)NC(=O)Nc2ccc(OC)c(Cl)c2)CC1	7.91 µM (active)
CCOC(=O)C1CCN(C(=O)C(C)(C)NC(=O)Nc2ccc3ccccc3c2)CC1	4.99 µM (active)
O=C(NC1CCCc2c1cnn2-c1ccc(F)cc1F)c1ccccc1 (stereo unspecified)	0.025 µM (active)
O=C(NC1CCCc2c1cnn2-c1ccc(O)cc1)c1ccccn1 (stereo unspecified)	0.0007 µM (active)
CCOC(=O)C1CCN(C(=O)C(C)(C)NC(=O)Nc2cccc(C(=O)OC)c2)CC1	7.05 µM (active)
O=C(NC1CCCc2c1cnn2-c1cccc(O)c1)c1ccccn1 (stereo unspecified)	0.005 µM (active)
CC(C)(C)OC(=O)NCCOCCOCCOc1cccc(-n2ncc3c2CCCC3NC(=O)c2ccccn2)c1 (stereo unspecified)	0.0056 µM (active)
CCOC(=O)C1CCN(C(=O)C(C)(C)NC(=O)Nc2ccc3c(c2)CCC3)CC1	12.5 µM (active)
O=C(NC1CCCc2c1cnn2CCO)c1ccccn1 (stereo unspecified)	1.58 µM (active)
CCOC(=O)C1CCN(C(=O)C(C)(C)NC(=O)Nc2cccc(OC)c2)CC1	4.45 µM (active)
CCOC(=O)C1CCN(C(=O)C(C)(C)NC(=O)Nc2ccc(Oc3ccccc3)cc2)CC1	0.353 µM (active)
CCOC(=O)C1CCN(C(=O)C(C)(C)NC(=O)Nc2ccc(F)c(F)c2)CC1	1.99 µM (active)
O=C(N[C@H]1CCCc2c1cnn2-c1ccc(F)cc1F)c1ccccn1	22.3 µM (active)
CCOC(=O)C1CCN(C(=O)C(C)(C)NC(=O)Nc2ccc(C(F)(F)F)cc2Cl)CC1	0.141 µM (active)
